About 79,000 compounds went through this panel and 15% of them were active in at least one assay; those are over-represented in the sample as a whole. Unmarked numbers belong to inactive results. Active and inactive are the calls of the source. Rule as the data show it: active = growth inhibition above about 70%; inactive = the rest.
experiment: NCI Yeast Anticancer Drug Screen. Data for the mec2-1 strain (AID 157); conditions: S. cerevisiae mec2-1 strain, at 3.7 µM, stronger effect = higher value
How it was run: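 Yeast mec2-1 mutant treated with compound. Readout: growth inhibition vs vehicle controls.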

| Structure (SMILES) | growth inhibition |
| --- | --- |
| CC1(C)[C@@H]2CC[C@]1(C)[C@H](OC(=O)CSC#N)C2 | 8% |
| S=C(N/N=C(/c1ccccc1)c1ccccn1)N1CCCCCC1 | 0% |
| Cc1ccc2[nH]c3c(C)c4cc[n+](C)cc4c(C)c3c2c1 | 19% |
| CNC(=O)OCc1c(COC(=O)NC)c(-c2ccc(-c3ccccc3)cc2)n(C)c1C | -18% |
| COc1ccccc1/C=C1\Sc2scc(-c3cccc([N+](=O)[O-])c3)[n+]2C1=O | 98% (active) |
| O=[N+]([O-])c1ccc2c(c1)C(N1CCN(CCO)CC1)Cc1ccc(F)cc1S2 (centres undefined) | -2% |
| Cc1ccc(CCC2=CCCc3c2ccc2ccccc32)cc1 | -5% |
| O=[N+]([O-])c1cccc2nccc(NCCCO)c12 | -12% |
| Cc1ccc(-n2cc(-c3ccc(Cl)cc3)c(C#N)c2N)cc1 | -8% |
| Cc1ccc(S/N=C\c2ccccc2O)cc1 | 3% |
| O=C(O)C1OC1(c1cccc(Cl)c1)c1ccccc1Cl (centres undefined) | -13% |
| NC(=S)N/N=C\c1nccc2ccccc12 | 46% |
| Clc1cccc(C(Nc2nncs2)Nc2nncs2)c1Cl | 4% |
| O=C(OCC=C1CCCC1)c1cc([N+](=O)[O-])cc([N+](=O)[O-])c1 | -2% |
| O=C(Nc1ccccc1)C(=O)C(C(=O)c1ccccc1)C(c1ccccc1)c1ccccc1 (centres undefined) | 7% |
| N#CN1C2CCC1CC(=O)C2 | -36% |
| COc1ccccc1C(=O)OCC1CCCN2CCCCC12 (centres undefined) | -6% |
| CCNc1nnc(CSc2nc(-c3ccccc3)c(-c3ccccc3)[nH]2)s1 | 0% |
| O=C1c2ccccc2-c2n[nH]c3cccc1c23 | -38% |
